What follows are compounds tested on HepG2 (assay: GSK_TCMDC: Percent inhibition of human HepG2 cell line. Test compounds present at 10uM.).
Assay type: functional

Compound | Inhibition
Cc1cc(C)cc(OCC(O)CN(Cc2cc(Cl)cc(Cl)c2)C(=O)Nc2ccccc2Cl)c1 (stereo not given) | 0%
Cc1cc(N[C@@H](CC(C)C)C(=O)NCc2cccs2)nc(NCCc2ccccc2)n1.O=C(O)C(F)(F)F | 1%
Cc1cc(N[C@@H](CC(C)C)C(=O)NCCc2ccccc2)nc(NCC2CCCCC2)n1.O=C(O)C(F)(F)F | 19%
O=C(CCc1cccnc1)Nc1ccc(-c2cccc(-c3nc4cc(F)ccc4[nH]3)c2)cc1 | 67%
CC1CNC(c2ccc(NC(=O)c3ccc(C(=O)Nc4ccc(C5=NC(C)CN5)cc4)cc3)cc2)=N1.CS(=O)(=O)O (stereo not given) | 15%
Br.COc1ccc2c(c1)CCCC2C(C)NCC(O)c1cccc(C(F)(F)F)c1 (stereo not given) | 3%
FC(F)(F)c1ccc(CSc2ccc3nnc(-c4ccccn4)n3n2)cc1 | 0%
CN(C)CCNCc1ccc(-c2ccc3c(Nc4ccc(F)cc4Cl)ccnc3c2)o1 | 31%
COc1ccccc1N(C)CCNc1cc(C)nc(Nc2ccc(C)cc2)n1 | 9%
COC(=O)c1ccc(NC(=O)Nc2ccc(Cn3ncc(N4CCCNCC4)c(Cl)c3=O)cc2)cc1.O=C(O)C(F)(F)F | 0%
COC(=O)c1cc(C(O)CNC(C)CCCc2ccccc2)ccc1O.Cl (stereo not given) | 17%
CCOc1cc(C(=O)Nc2ccccc2N2CCN(S(C)(=O)=O)CC2)cc(OCC)c1OCC | 0%
CC1CN(Cc2csc(Nc3ccccc3)n2)CC(C)O1 (stereo not given) | 4%
Cc1cc(OCCN2CCCCC2)ccc1NC(=O)c1cccc2c(=O)n(Cc3ccc(Cl)cc3)cnc12 | 100%
O=C(Nc1cc(Cl)cc(Cl)c1)Nc1ccccc1C(=O)NC1CCCCC1 | 12%
COc1ccc2ncc(F)c(CCN3CC[C@H](NCc4cc5c(s4)CCCN5)[C@H](O)C3)c2n1.Cl | 2%
Fc1ccc2[nH]c(-c3ccc(-c4cccc(CN5CCN(CCN6CCOCC6)CC5)c4)cc3)nc2c1.O=C(O)C(F)(F)F | 35%
Nc1c(Cl)cc(C(O)CNCCCCCCOCCC=C2CCOCC2)cc1Cl (stereo not given) | 7%
O=C(NC1CCN(CC2(c3ccccc3)CCCC2)CC1)c1n[nH]cc1Cl | 0%
CC(=O)c1sc2ccccc2c1O | 14%

Compound | Inhibition
CN(C)c1ccc(-c2ccc(C(=O)NC3CCN(Cc4ccccc4)CC3)s2)cc1.O=C(O)C(F)(F)F | 20%
Cc1ccc2[nH]c([N-]C#N)nc2c1.[Na+] | 7%
COc1ccc2cc(C(=O)Nc3ccc4c(c3)CCN(C3CCC3)CC4)ccc2c1.O=C(O)C(F)(F)F | 34%
CN(Cc1ccccc1)C(=O)CCNS(=O)(=O)c1cc(Br)cnc1N | 0%
COc1cccc(NC(=O)NCCNc2ccnc(Nc3ccc(F)cc3)n2)c1 | 18%
CCCc1cc(OC)c(CC2c3cc(O)c(C)cc3CCN2C)cc1OC.Cl (stereo not given) | 32%
Cc1c(C(=O)NCc2ccncc2)sc2nc(-c3cccc([N+](=O)[O-])c3)cn12 | 18%
Cc1nc(-c2ccc(-c3ccc(C(=O)Nc4ccc(I)c(OCCN5CCCC5)c4)cc3)c(C)c2)no1.Cl | 96%
CCOC(=O)c1ccc(NC(=O)N[C@@H](Cc2ccc(O)cc2)C(=O)NC2CCN(Cc3ccc4c(c3)OCO4)CC2)cc1.O=C(O)C(F)(F)F | 0%
CC(=O)Nc1cccc(C(=O)Nc2cccc(-c3ccc(-c4nc5cccc(C)c5[nH]4)s3)c2)c1 | 75%
O=C(O)C(F)(F)F.O=[N+]([O-])c1cccc(CNC2CCN(Cc3ccc4ccccc4c3)CC2)c1 | 12%
CCOc1ccc(C2CCN(CCN3CCC(NC(=O)c4ccc(-c5ccc(C(F)(F)F)cc5)cc4)CC3)CC2)c(OCC2CC2)c1 | 13%
Fc1ccc2[nH]c(-c3ccc(-c4ccc(CNCc5ccccc5)cc4)cc3)nc2c1.O=C(O)C(F)(F)F | 35%
CCc1c[nH]c2c(N3CCCS3(=O)=O)cc(C(=O)N[C@@H](Cc3ccccc3)[C@H](O)CNC(C)(C)CCCC(C)C)cc12 | 13%
Cc1cc2cc(NC(=O)Nc3ccnc4ccccc34)ccc2n1C.Cl | 17%
CCCCCCNCCOc1ccc(-c2nc(-c3ccccc3)c(-c3ccccc3)[nH]2)cc1 | 14%
CCN(CC)CCCN(C(=O)Nc1ccc(C#N)cc1)c1nc(-c2ccc(F)cc2)cs1 | 36%
CN1CCCC1CCNc1ncc2c(-c3ccc(NC(=O)Nc4cc(C(F)(F)F)ccc4F)cc3)nn(C)c2n1.O=C(O)C(F)(F)F (stereo not given) | 74%
CCN(CC)c1ccc(NC(=S)NC2CCN(CCCCCNC(=O)/C=C/c3ccc(Cl)c(Cl)c3)CC2)cc1 | 16%
COc1cc2nc(N3CCC(CNC(=O)c4ccc(NC(=O)c5ccc(Cl)cc5)cc4)CC3)nc(N)c2cc1OC | 98%
